Measured values as given in PubChem BioAssay AID1159580 (chemical genetic matrix, 2015).
Screen size: about 5,500 compounds; about 2,000 (36%) were called active. About 18% were inconclusive and are not listed. No stated cut-off is given here; in the data, active means normalized growth mostly below about 0.91 (no sharp cut-off); inconclusive means no clear call, values can overlap the other calls; inactive means mostly above about 0.92. This is one part of the list.

Experiment: chemical genetic growth profiling, strain panel (AID 1159580);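 further: tested at 20 µM; growth read once vehicle control cultures reached saturation at 30 °C; 1 = growth at the plate median or of vehicle wells; lower values mean less growth of the strain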
Conditions: S. cerevisiae deletion strains, growth OD

Measured: normalized growth

S=C(Nc1ccccc1)Nc1nccs1
inactive: locus YAL013W, strain DEP1, active compounds read low 1.01 | locus YAL040C, strain CLN3, active compounds read low 1.01 | locus YCL061C, strain MRC1 (second series), active compounds read low 0.993 | locus YDR150W, strain NUM1, active compounds read low 0.974 | locus YDR363W, strain ESC2, active compounds read low 0.977 | locus YER002W, strain NOP16, active compounds read low 0.991 | locus YGR078C, strain PAC10, active compounds read low 0.988 | locus YMR307W, strain GAS1, active compounds read low 0.993 | locus YNL175C, strain NOP13, active compounds read low 0.999 | locus YNL197C, strain WHI3, active compounds read low 0.993 | locus YNL224C, strain SQS1, active compounds read low 0.995 | locus YPL055C, strain LGE1, active compounds read low 0.948
active: locus YNL153C, strain GIM3, active compounds read low 0.772
